# Source: PubChem BioAssay (NCATS)
# Inconclusive results are not listed. Activity calls are given as the source filed them. Calls follow the shape of the dose curve; as a rule, active = well fitted curve in the direction sought with a large enough effect; inconclusive = small, poorly fitted or top-dose-only effect, or another doubt; inactive = no such curve, though single readings can be large; an effect the other way counts as inactive or inconclusive.
# How the values were obtained:
# [1] = Quantitative High-Throughput drug screen in 47 multiple myeloma cell lines against the NCATS MIPE library collection: Delta47_JCRB cell viability assay (AID 1918925; also: nearly all actives have a fitted effect of over 45% in size)
# Summary of the method: (§1)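 qHTS of the MIPE 4.0 collection: 500 myeloma cells/well, 48 h drug exposure at 37C in 5% CO2, then CellTiter-Glo for 5 min at room temperature before luminescence reading.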
# [2] = Quantitative High-Throughput drug screen in 47 multiple myeloma cell lines against the NCATS MIPE library collection: EJM_DSMZ cell viability assay (AID 1918926; also: nearly all actives have a fitted effect of over 30% in size)
# Summary of the method: as §1
# [3] = Quantitative High-Throughput drug screen in 47 multiple myeloma cell lines against the NCATS MIPE library collection: AMO1_DSMZ cell viability assay (AID 1918927; also: nearly all actives have a fitted effect of over 30% in size)
# Summary of the method: as §1
# [4] = Quantitative High-Throughput drug screen in 47 multiple myeloma cell lines against the NCATS MIPE library collection: ARP1_JJKsccF8 cell viability assay (AID 1918928; also: nearly all actives have a fitted effect of over 40% in size)
# Summary of the method: (§2)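 CellTiter-Glo luminescence after 48 h exposure gives viability, scaled between DMSO-only (100%) and media-only (0%) controls. Library compounds are pinned onto 500 myeloma cells per well, incubated at 37C with 5% CO2.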
# [5] = Quantitative High-Throughput drug screen in 47 multiple myeloma cell lines against the NCATS MIPE library collection: ARD_JJKsccE7 cell viability assay (AID 1918929)
# Summary of the method: as §1
# [6] = Quantitative High-Throughput drug screen in 47 multiple myeloma cell lines against the NCATS MIPE library collection: Karpas620_DSMZ cell viability assay (AID 1918959); also: nearly all actives have a fitted effect of over 30% in size
# Summary of the method: (§3)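 Relative luminescence from CellTiter-Glo served as the viability signal, referenced to DMSO-treated (100%) and cell-free medium (0%) controls. Treatment lasted 48 hours at 37C with 500 cells per well.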
# [7] = Quantitative High-Throughput drug screen in 47 multiple myeloma cell lines against the NCATS MIPE library collection: KMM1_JCRB cell viability assay (AID 1918960); also: nearly all actives have a fitted effect of over 30% in size
# Summary of the method: as §2
# [8] = Quantitative High-Throughput drug screen in 47 multiple myeloma cell lines against the NCATS MIPE library collection: Karpas417_ECACC cell viability assay (AID 1918961); details: Karpas417 myeloma viability, CellTiter-Glo ATP luminescence, 48 h; viability (% of DMSO): at 45.8 µM (top of the series)
# Summary of the method: as §3
# [9] = Quantitative High-Throughput drug screen in 47 multiple myeloma cell lines against the NCATS MIPE library collection: KHM11_PLB cell viability assay (AID 1918962); also: nearly all actives have a fitted effect of over 35% in size
# Summary of the method: as §3
# [10] = Quantitative High-Throughput drug screen in 47 multiple myeloma cell lines against the NCATS MIPE library collection: JIM3_ECACC cell viability assay (AID 1918963; also: nearly all actives have a fitted effect of over 35% in size)
# Summary of the method: as §3
# [11] = Quantitative High-Throughput drug screen in 47 multiple myeloma cell lines against the NCATS MIPE library collection: JIM1_ECACC cell viability assay (AID 1918964)
# Summary of the method: as §1
# [12] = Quantitative High-Throughput drug screen in 47 multiple myeloma cell lines against the NCATS MIPE library collection: INA6_PLB cell viability assay (AID 1918965; also: nearly all actives have a fitted effect of over 55% in size)
# Summary of the method: as §3
# [13] = Quantitative High-Throughput drug screen in 47 multiple myeloma cell lines against the NCATS MIPE library collection: JJN3_DSMZ cell viability assay (AID 1918966; also: nearly all actives have a fitted effect of over 50% in size)
# Summary of the method: as §1
# [14] = Quantitative High-Throughput drug screen in 47 multiple myeloma cell lines against the NCATS MIPE library collection: Karpas25_ECACC cell viability assay (AID 1918968; also: nearly all actives have a fitted effect of over 35% in size)
# Summary of the method: as §1
# [15] = Quantitative High-Throughput drug screen in 47 multiple myeloma cell lines against the NCATS MIPE library collection: KMS27_JCRB cell viability assay (AID 1918970); details: KMS27 myeloma cells, CellTiter-Glo ATP viability, 48 h; viability (% of DMSO): at 45.8 µM (top of the series); also: nearly all actives have a fitted effect of over 30% in size
# Summary of the method: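 Myeloma cells (500 per well) were exposed to MIPE 4.0 compounds for 48 h at 37 °C, 5% CO2; viability was read as ATP luminescence with CellTiter-Glo, normalized to DMSO-only (100%) and media-only (0%) wells.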
# [16] = Quantitative High-Throughput drug screen in 47 multiple myeloma cell lines against the NCATS MIPE library collection: H1112_PLB cell viability assay (AID 1918967; also: nearly all actives have a fitted effect of over 30% in size)
# Summary of the method: as §1
# [17] = Quantitative High-Throughput drug screen in 47 multiple myeloma cell lines against the NCATS MIPE library collection: FR4_PLB cell viability assay (AID 1918924; also: nearly all actives have a fitted effect of over 35% in size)
# Summary of the method: as §3
# Potency is read from the fitted curve at half-maximal effect.
SMILES,Potency [1],Potency [2],Potency [3],Potency [4],Potency [5],Potency [6],Potency [7],Potency [8],Potency [9],Potency [10],Potency [11],Potency [12],Potency [13],Potency [14],Potency [15],Potency [16],Potency [17]
Cc1cccc(Nc2nc(N[C@@H]3CCCC[C@H]3N)ncc2C(N)=O)c1,0.187 µM (active),20.9 µM (active),20.9 µM (active),16.6 µM (active),20.9 µM (active),26.4 µM (active),16.6 µM (active),3.72 µM (active),4.18 µM (active),16.6 µM (active),5.9 µM (active),1.48 µM (active),16.6 µM (active),10.5 µM (active),23.5 µM (active),,
Cc1ccc(NC(=O)Nc2cc(C(F)(F)F)ccc2F)cc1Nc1ccc2c(c1)NC(=O)C2=Cc1ccc[nH]1,4.69 µM (active),26.4 µM (active),4.18 µM (active),,3.32 µM (active),5.26 µM (active),5.9 µM (active),2.09 µM (active),7.43 µM (active),4.18 µM (active),4.18 µM (active),4.18 µM (active),23.5 µM (active),5.26 µM (active),,11.8 µM (active),
O=C(O)Cc1cccc(OCCCN(Cc2cccc(C(F)(F)F)c2Cl)CC(c2ccccc2)c2ccccc2)c1,,,inactive,,inactive,inactive,inactive,,,,,,5.26 µM (active),,,,inactive
COc1cc2nc(-c3cc(F)ccc3O)nc(N[C@@H]3CNC[C@@H]3C(C)(C)O)c2cc1OC,2.64 µM (active),11.8 µM (active),6.62 µM (active),10.5 µM (active),6.62 µM (active),6.62 µM (active),4.18 µM (active),0.118 µM (active),0.0743 µM (active),7.43 µM (active),1.87 µM (active),0.001 µM (active),11.8 µM (active),4.18 µM (active),5.9 µM (active),14.8 µM (active),
Cn1c(=O)c(Oc2ccc(F)cc2F)cc2cnc(NC3CCOCC3)nc21,,inactive,,,0.0074 µM (active),inactive,,,,inactive,,,,,,inactive,inactive
CCC[C@H](N[C@@H](C)C(=O)N1[C@@H]2CCCC[C@H]2C[C@H]1C(=O)O)C(=O)OCC,,inactive,,inactive,,inactive,,,,14.8 µM (active),,inactive,,inactive,14.8 µM (active),inactive,inactive
Cc1ccc(C2=Nc3ccc(Cl)cc3OC2)cc1,,,1.18 µM (active),,,inactive,3.32 µM (active),,,inactive,,,5.26 µM (active),3.72 µM (active),,inactive,4.69 µM (active)
CC[C@]1(O)C[C@H]2CN(CCC3=c4ccccc4=N[C]3[C@@](C(=O)OC)(c3cc4c(cc3OC)N(C)[C@H]3[C@@](O)(C(N)=O)[C@H](O)[C@]5(CC)C=CCN6CC[C@]43[C@@H]65)C2)C1,,,0.833 µM (active),0.0105 µM (active),0.118 µM (active),,0.105 µM (active),,,,,,,,0.296 µM (active),0.0332 µM (active),inactive
OC[C@H]1O[C@@H](O[C@H]2[C@@H](O)[C@@](O)(CO)O[C@@H]2CO)[C@H](O)[C@@H](O)[C@@H]1O,inactive,,inactive,inactive,inactive,inactive,inactive,inactive,,inactive,inactive,inactive,,inactive,,inactive,
CC[C@H](C)n1cc(C)c2c(C(=O)NCc3c(C)cc(C)[nH]c3=O)cc(-c3ccc(N4CCNCC4)nc3)cc21,20.9 µM (active),20.9 µM (active),inactive,,,inactive,inactive,,,,inactive,18.7 µM (active),,23.5 µM (active),,,
CCCCC[C@H](O)C=C[C@H]1[C@H](O)CC(=O)[C@H]1CC=CCCCC(=O)O,inactive,,inactive,inactive,inactive,inactive,inactive,,5.9 µM (active),20.9 µM (active),,18.7 µM (active),,20.9 µM (active),inactive,,
COc1ccc2c(c1)c(C1=C(c3c[nH]c4ccccc34)C(=O)NC1=O)cn2CCCN(C)C,7.43 µM (active),,14.8 µM (active),,23.5 µM (active),,23.5 µM (active),,,13.2 µM (active),,0.526 µM (active),20.9 µM (active),20.9 µM (active),18.7 µM (active),,
CCC[C@@H](NC(=O)[C@@H]1[C@H]2CCC[C@@H]2CN1C(=O)[C@@H](NC(=O)[C@@H](NC(=O)c1cnccn1)C1CCCCC1)C(C)(C)C)C(=O)C(=O)NC1CC1,14.8 µM (active),inactive,18.7 µM (active),,,18.7 µM (active),,,,20.9 µM (active),,,,18.7 µM (active),inactive,18.7 µM (active),
N#CC(c1ccnc(NCCc2cccnc2)n1)c1nc2ccccc2s1 (stereo not drawn),11.8 µM (active),,6.62 µM (active),18.7 µM (active),6.62 µM (active),9.35 µM (active),4.69 µM (active),,11.8 µM (active),16.6 µM (active),5.9 µM (active),3.72 µM (active),10.5 µM (active),7.43 µM (active),7.43 µM (active),18.7 µM (active),
